Reference: PubChem BioAssay (EPA / NIEHS)
Inconclusive results are not listed. Activity calls are given as the source filed them. The calls were made as follows: active = hit-call score of the fitted dose curve at least 0.9, where 1 is the maximum; inconclusive = response in the unintended direction; inactive = score below 0.9.

Target: Oxysterols receptor LXR-beta (Homo sapiens) (UniProt P55055)
Test: ATG_LXRb_TRANS: Attagene TRANS-FACTORIAL HepG2 Assay for human Liver X Receptor beta (LXRb) (AID 2282981)
Settings: HepG2 Attagene TRANS GAL4-LXRb reporter, mRNA
Method: ATG_TRANS is a cell-based, multiplexed-readout assay that uses HepG2, a human liver cell line, with measurements taken at 24 hours after chemical dosing in a 24-well plate.ATG_LXRb_TRANS is one of 30 assay component(s) measured or calculated from the ATG_TRANS assay. It is designed to make measurements of mRNA induction, a form of inducible reporter, as detected with fluorescence intensity signals by Reverse transcription polymerase chain reaction (RT-PCR) and Capillary electrophoresis technology.Data from the assay component ATG_LXRb_TRANS was analyzed into 1 assay endpoint. This assay endpoint, ATG_LXRb_TRANS, was analyzed in the positive analysis fitting direction relative to DMSO as the negative control and baseline of activity. Using a type of inducible reporter, measures of mRNA for gain-of-signal activity can be used to understand the reporter gene at the transcription factor-level as they relate to the gene NR1H2. Furthermore, this assay endpoint can be referred to as a primary readout, because this assay has produced multiple assay endpoints where this one serves a reporter gene function. To generalize the intended target to other relatable targets, this assay endpoint is annotated to the nuclear receptor intended target family, where the subfamily is non-steroidal.
Human liver HepG2 cells are transiently transfected with multiple reporter transcription units (MRTUs) in 6-well plates using FuGene 6 reagent (Roche; 3 ml FuGene/1 mg DNA). The MRTU constructs are regulated by a cis-regulating element (promoter). […] A major difference between the CIS and TRANS system is that in CIS activities of endogenous TFs are measured, whereas the TRANS assay evaluates changes in activities of exogenous, chimeric NR-Gal4 proteins. […] At the end of 24 hour incubation, total RNA was isolated using TriZol reagent (Invitrogen). The isolated RNA is then reverse-transcribed using oligo(dT) primer and Mo-MLV reverse transcriptase (Invitrogen) with DNAse I (Ambion) treatment for 30 min. The one-tenth of the produced cDNA was amplified by PCR using Taq DNA polymerase (Invitrogen) and two reporter sequence-specific primers. The PCR products were fluorescently labeled by primer extension with 6-arboxyfluorescein (6-FAM) 5'-labeled reporter sequence-specific primer (2 min at 95 C, 20 s at 68 C and 10 min at 72 C) and these products were digested with 5U of HpaI (New England Biolabs) for 2h at 37 C. The fragments were purified using Qiaquick PCR columns (Qiagen), analyzed on an ABI 3130xL genetic analyzer (Applied Biosystems) with peak positions identified by using a set of X-rhodamine (ROX)-labeled MapMarker1000 molecular weight standards (BioVentures). The raw capillary electrophoresis data was processed using Attagraph software (Attagene).

Sequence of Oxysterols receptor LXR-beta (Homo sapiens) (P55055 whole entry, looked up): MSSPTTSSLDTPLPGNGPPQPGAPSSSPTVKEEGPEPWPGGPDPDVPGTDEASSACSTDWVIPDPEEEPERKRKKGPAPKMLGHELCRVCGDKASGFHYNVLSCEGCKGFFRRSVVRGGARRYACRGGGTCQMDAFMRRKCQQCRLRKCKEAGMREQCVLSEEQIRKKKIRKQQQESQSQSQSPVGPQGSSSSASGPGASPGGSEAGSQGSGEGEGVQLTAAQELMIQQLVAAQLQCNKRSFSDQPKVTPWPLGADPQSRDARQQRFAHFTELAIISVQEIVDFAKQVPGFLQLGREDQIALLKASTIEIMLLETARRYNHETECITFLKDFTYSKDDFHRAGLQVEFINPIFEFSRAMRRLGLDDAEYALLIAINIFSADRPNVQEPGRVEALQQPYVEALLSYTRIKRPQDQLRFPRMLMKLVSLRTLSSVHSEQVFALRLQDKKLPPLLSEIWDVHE

| Structure (SMILES) | outcome | AC50 |
| --- | --- | --- |
| CNC(=O)Oc1ccc(N(C)C)c(C)c1 | inactive |  |
| ClC1=C(Cl)C2(Cl)C3C(Cl)C(Cl)CC3C1(Cl)C2(Cl)Cl (stereo not given) | inactive |  |
| Cc1cccc(N)c1 | inactive |  |
| c1nc[nH]n1 | inactive |  |
| OCC(F)(F)OC(F)(F)C(F)(F)OC(F)(F)C(F)(F)OC(F)(F)CO | inactive |  |
| CCCCN(CC)C(=O)SCCC | inactive |  |
| O=S(=O)(c1ccc(O)cc1)c1ccc(O)cc1 | inactive |  |
| O=C(O)C=CC(F)(C(F)(F)F)C(F)(F)F | inactive |  |
| Clc1ccc(Oc2ccccc2)cc1 | inactive |  |
| CC(=O)CCc1ccc2c(c1)OCO2 | inactive |  |
| CC(C)(C)OOC(C)(C)C | inactive |  |
| c1ccc2c(c1)sc1ccccc12 | inactive |  |
| O=C(O)C(F)(F)OC(F)(F)C(F)(F)OC(F)(F)F | inactive |  |
| O=c1ssc(Cl)c1Cl | inactive |  |
| CCOC(=O)c1ccccc1C(=O)OCC | inactive |  |
| c1cc2c3c(cccc3c1)CC2 | inactive |  |
| CCOS(=O)(=O)OCC | inactive |  |
| Nc1ccc2ccccc2c1 | inactive |  |
| CCCCCCCc1ccc(O)cc1 | inactive |  |
| CCOC(=O)c1ccccc1N | inactive |  |

| Structure (SMILES) | outcome | AC50 |
| --- | --- | --- |
| CCOP(=S)(OCC)SCS(=O)(=O)CC | inactive |  |
| [N-]=[N+]=[N-] |  | 100 µM (active) |
| O=C(O)C(F)(F)C(F)(F)C(=O)O | inactive |  |
| Nc1ccc([N+](=O)[O-])cc1Cl | inactive |  |
| ClC(Cl)c1ccccc1 | inactive |  |
| O=NN1CCCC1 | inactive |  |
| OCC1CO1 (stereo not given) | inactive |  |
| CC(O)C(F)(F)C(F)(F)F (stereo not given) | inactive |  |
| FC(F)(F)C(F)(C(F)(F)F)C(F)(F)C(F)(F)CC1CO1 (stereo not given) | inactive |  |
| O=P1(N(CCCl)CCCl)NCCCO1 (stereo not given) | inactive |  |
| O=C(O)C1C(C(=O)O)C2(Cl)C(Cl)=C(Cl)C1(Cl)C2(Cl)Cl (stereo not given) | inactive |  |
| Oc1ccc(I)cc1 | inactive |  |
| CN(C)C(=O)Cl | inactive |  |
| O=[N+]([O-])c1ccc(Cl)c(Cl)c1 | inactive |  |
| O=S(=O)(F)C(F)(F)C(F)(F)C(F)(F)C(F)(F)C(F)(F)C(F)(F)C(F)(F)C(F)(F)F | inactive |  |
| Nc1cc2c3c(c1)C(c1ccccc1)=N[C@@H](NC(=O)c1cccnc1)C(=O)N3CC2 | inactive |  |
| O=C(O)C(F)(OC(F)(F)C(F)(F)C(F)(F)F)C(F)(F)F (stereo not given) | inactive |  |
| CC(Cc1ccc(OCC(=O)O)cc1)NCC(O)c1csc(C(F)(F)F)n1 (stereo not given) | inactive |  |
| ClC(Cl)(Cl)c1ccccc1 | inactive |  |
| CCOP(=S)(S)OCC | inactive |  |
